{
  "source": "the OligoGym collection",
  "data": [
    {"biological_target": "YAP1", "test": "pooled miR-30 sensor sort-seq; sequence = guide strand", "details": "shRNA", "values": [
      {"sequence": "TGTTGTTGTCTGATCGATGTGA", "sensor-assay potency score (higher = more potent)": 0.751},
      {"sequence": "TGCTGTGACATGAAGCATCTGA", "sensor-assay potency score (higher = more potent)": 0.636},
      {"sequence": "TTAAGGAAAGGATCTGAGCTAT", "sensor-assay potency score (higher = more potent)": -0.559},
      {"sequence": "ATCTTTTTCTGTATTAGCCTGA", "sensor-assay potency score (higher = more potent)": 0.428},
      {"sequence": "TACATTAACAGCAGCAATGGAC", "sensor-assay potency score (higher = more potent)": -0.672},
      {"sequence": "TTGGTTGATAGTATCACCTGTA", "sensor-assay potency score (higher = more potent)": 0.588},
      {"sequence": "TTGAACAAACTAAATGCTGTGA", "sensor-assay potency score (higher = more potent)": 0.444},
      {"sequence": "TAAAGTATCTTGCTGGACGTTT", "sensor-assay potency score (higher = more potent)": -0.0595},
      {"sequence": "TTAAGAAGTATCTCTGACCAGA", "sensor-assay potency score (higher = more potent)": 0.035},
      {"sequence": "TGTTGAACAAACTAAATGCTGT", "sensor-assay potency score (higher = more potent)": 0.164},
      {"sequence": "TTTGGTTGATAGTATCACCTGT", "sensor-assay potency score (higher = more potent)": 0.841},
      {"sequence": "TTAGCCTGAAAACTGCAACTGG", "sensor-assay potency score (higher = more potent)": -0.22}
    ]},
    {"biological_target": "YARS", "test": "pooled miR-30 sensor sort-seq; sequence = guide strand", "details": "shRNA", "values": [
      {"sequence": "TCGTAGGATCACAAACTCGGAC", "sensor-assay potency score (higher = more potent)": -0.717},
      {"sequence": "TTCTCATAGTAACTGACTCGGA", "sensor-assay potency score (higher = more potent)": -0.794},
      {"sequence": "TTCTCGAAGACTTTCTTCTTGG", "sensor-assay potency score (higher = more potent)": -0.635},
      {"sequence": "TTCTTCACATCCTCCTTCCGAT", "sensor-assay potency score (higher = more potent)": -0.429},
      {"sequence": "TTGAATAGCCAAGTGCAGGGAG", "sensor-assay potency score (higher = more potent)": 0.352},
      {"sequence": "TAGTGTGTACTCTTTGCTGAGC", "sensor-assay potency score (higher = more potent)": -0.796},
      {"sequence": "ATCTTCTCTACATACAGGCTGT", "sensor-assay potency score (higher = more potent)": -0.695},
      {"sequence": "TTTTAAATACTCTTCATCCAAA", "sensor-assay potency score (higher = more potent)": -1.12},
      {"sequence": "TCTAGTGTGTACTCTTTGCTGA", "sensor-assay potency score (higher = more potent)": 0.0358},
      {"sequence": "TTTTGCTGCCTGTTAATCCTGG", "sensor-assay potency score (higher = more potent)": -0.733}
    ]}
  ]
}
